# Test results: PubChem BioAssay AID540317 (National Center for Advancing Translational Sciences (NCATS), 2011)
# About 2,200 (0.56%) of roughly 390,000 compounds were called active. A call without a number means that no potency is given here. Inconclusive results (about 3%) are left out. Calls come from the whole dose curve; as a rule, active = well fitted inhibition curve with a large enough effect; inconclusive = small, poorly fitted or top-dose-only effect; inactive = no such curve, though single readings can be large or run the other way. Only a selection was taken, and actives are over-represented in it overall.
# Target: Chromobox protein homolog 1 (Homo sapiens) (UniProt P83916)
# Sequence (P83916 whole entry, looked up): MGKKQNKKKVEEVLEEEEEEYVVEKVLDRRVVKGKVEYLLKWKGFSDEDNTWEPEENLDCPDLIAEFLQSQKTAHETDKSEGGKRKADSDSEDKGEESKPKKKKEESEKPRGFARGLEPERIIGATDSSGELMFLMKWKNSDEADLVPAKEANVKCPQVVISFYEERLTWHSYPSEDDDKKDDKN
# Test: HTS for Inhibitors of HP1-beta Chromodomain Interactions with Methylated Histone Tails; note: nearly all actives have a fitted effect of over 70% in size
# Conditions: AlphaScreen HP1-beta / biotin-H3K9me3 peptide binding; series mostly up to 114 µM
# Outline: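 Compound inhibition of the preformed complex between 50 nM HP1-beta and 50 nM biotinylated H3K9me3 peptide was read by AlphaScreen. Buffer was PBS pH 7.4 with 0.01% Tween-20. Incubations ran 30 min at room temperature, with 10 ug/mL donor/acceptor beads.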
# Potency is the fitted concentration of half-maximal effect.
row,SMILES,Potency
1,CCOC(=O)c1c(C)oc2nc(C)nc(Nc3ccc(CC)cc3)c12,inactive
2,O=S(=O)(Nc1ccc(O)c2ccccc12)c1ccc(OC(F)(F)F)cc1,44.7 µM (active)
3,Oc1ccc(CNc2ccccc2O)cc1,50.1 µM (active)
4,O=C(c1ccc2c(=O)n(Cc3ccco3)c(=S)[nH]c2c1)N1CCCC1,inactive
5,CCc1cnc2c(c1SCC(=O)N1CCC(C)CC1)c(=O)n(C)c(=O)n2C,inactive
6,Cc1c(Cl)cccc1NC(=O)C(=O)NCCc1csc2nc(-c3ccccc3F)nn12,inactive
7,O=C(NCCc1ccc(Cl)cc1)C1CCCN1C(=O)NCc1ccccc1 (configuration not stated),inactive
8,CCc1ccc(NC(=O)CCCc2nnc3n(CCCOC)c(=O)c4sccc4n23)cc1,inactive
9,C/C=C(\C)C(=O)N1CC2(CC(c3cccc(NC(=O)CCCCC)c3)=NO2)C[C@@H]1C(N)=O (some centres not stated),inactive
10,COc1ccc(NC(=O)c2sc3nc[nH]c(=O)c3c2C)cc1,inactive
11,COc1cccc(Nc2nc3ccccc3c3nncn23)c1,inactive
12,Nc1ccc2nc3c(=O)[nH]c(=S)[nH]c3nc2c1,2 µM (active)
13,O=C(CCNC(=O)c1ccc([N+](=O)[O-])cc1)NC1CCCCC1,inactive
14,Cc1ccc(C)c(N2CCN(c3ccc4cc(S(=O)(=O)N5CCC(C)CC5)ccc4n3)CC2)c1,inactive
15,Cc1ccc(Cn2cc(CCC(=O)NCc3ccc(OC(C)C)cc3)c3ccccc32)cc1,inactive
16,Cc1ccc(SCC(CC(C)C)N2CCN(CCc3ccccc3)CCC2=O)cc1 (configuration not stated),inactive
17,N#Cc1c(N2CCCCC2)nc(N)c2c(N)nc(SCC(=O)O)cc12,35.5 µM (active)
18,COc1ccc(C)cc1N(C)C(=O)c1c(C)oc2ncnc(N3CCOCC3)c12,inactive
19,CC(=O)Oc1ccc(C(C)=O)c2c1OCCO2,inactive
20,COc1cc(N2CCCC2)c(OC)cc1/C=C(/C#N)c1cccc(Br)c1,35.5 µM (active)
21,COc1ccc(-c2nc3c4ccccc4n(CC(=O)Nc4ccc(C(C)=O)cc4)c(=O)n3n2)cc1,inactive

row,SMILES,Potency
1,Cc1cccc(C)c1-n1ncc(C(=O)NCCCN2CCCCC2)c1C1CCN(C(=O)OC(C)(C)C)CC1,inactive
2,Cc1ccc(-c2nc3ccccn3c2Nc2ccc(F)cc2)o1,inactive
3,COc1ccc(N2CCN(c3cc(C)nc4nncn34)CC2)cc1,inactive
4,CCOc1ccc(CNC(=O)CCc2c(C)nn(-c3ccc(N4CCCCC4)nn3)c2C)cc1,inactive
5,CC(=O)Nc1ccc(S(=O)(=O)N2CCN(c3ccccc3)CC2)cc1,inactive
6,COc1ccc(-c2cccc(NS(=O)(=O)c3cc(C)c(OC)c(C)c3C)c2)nn1,inactive
7,COc1ccc(-c2nnc(SCC(=O)Nc3ccc(C(C)C)cc3)nc2-c2ccc(OC)c(OC)c2)cc1OC,inactive
8,O=C1C[C@@H](c2ccc3ccccc3c2)N1S(=O)(=O)c1ccccc1[N+](=O)[O-],inactive
9,CCc1ccc(NC(=O)CN2C(=O)CCSc3ccc(S(=O)(=O)N4CCCC4)cc32)cc1,inactive
10,O=C(CN1CCN(c2ccc(O)cc2)CC1)Nc1ccc(-c2ccccc2)cc1,79.4 µM (active)
11,Cc1ccc(CN2COc3cc(C)c4c(oc(=O)c5ccccc54)c3C2)cc1,inactive
12,O=C(c1cccs1)c1cn(CCOc2ccc(Cl)cc2)c2ccccc12,inactive
13,COc1ccc(NC(=O)CSc2nccn2Cc2ccc3c(c2)OCO3)cc1,inactive
14,Cc1ccc(-c2ccc(CCC(=O)O)n2-c2ccc(C(N)=O)cc2)cc1,inactive
15,CCOc1ccccc1NC(=O)Cn1c2ncccc2c(=O)n1-c1ccc(C)c(C)c1,inactive
16,COC(=O)c1ccccc1NC(=O)C(Cc1ccccc1)N1Cc2ccccc2C1=O (configuration not stated),inactive
17,CCN(CC)S(=O)(=O)c1cccc(-c2n[nH]c(=S)n2/N=C/c2ccc(C(=O)OC)cc2)c1,50.1 µM (active)
18,Cc1ccccc1CS(=O)(=O)CC1Nc2ccc(C(=O)NCc3ccc(Cl)cc3)cc2NC1=O (configuration not stated),inactive
19,CN(C)c1ccc(CSc2ccccc2)cc1,39.8 µM (active)
20,CN1/C(=c2/s/c(=C3/C(=O)N(c4ccccc4)NC3=Nc3ccccc3)n(C)c2=O)C(C)(C)c2ccccc21,28.2 µM (active)
21,Cc1ccc(Nc2nc3ccccc3nc2-n2nc(C)cc2C)c(Cl)c1,inactive

row,SMILES,Potency
1,Cc1ccc(NC(=O)Nc2sc3nc4n(c(=O)c3c2C)CCC(C)CC4)c(Cl)c1 (configuration not stated),inactive
2,Cc1cccc(N2CCN(C(=O)c3ccc(Nc4nc5ccccc5n5nnnc45)cc3)CC2)c1C,inactive
3,CC(C)Cn1c(=O)c2ccccc2n2c(CCC(=O)N3CCN(c4cccc(Cl)c4)CC3)nnc12,inactive
4,Cc1cc(C)cc(NS(=O)(=O)c2ccc3[nH]cc(C(=O)N4CCCCC4)c(=O)c3c2)c1,inactive
5,CN(Cc1ccccc1)C(=O)c1cc2c(=O)n(C)c3ccccc3c2s1,inactive
6,CCOc1ccc(NC(=O)CCc2c(C)nn(-c3ccc(N4CCCC4)nn3)c2C)cc1,inactive
7,COc1cc(/C=C/C(=O)OCC(=O)Nc2cccc(Oc3ccccc3)c2)ccc1O,inactive
8,CCn1c2c(c(=O)n3ncc(C(=O)N4CCN(c5ccccc5)CC4)c13)CN(Cc1ccc(OC)cc1)CC2,inactive
9,CCOC(=O)c1c(NC(C)=O)c2c3c(sc2n1Cc1c(C)cc(C)cc1C)CCCC3,inactive
10,COc1cccc(N2CCN(c3ccc4nnc(CCC(=O)N5CCN(C)CC5)n4n3)CC2)c1,inactive
11,C=CC(=O)Nc1ccc(Nc2ccnc(Nc3ccc(N4CCN(C)CC4)cc3)n2)cc1,44.7 µM (active)
12,COC(=O)C1=C(C)N(c2ccc(Br)cc2)C(=O)/C1=C\c1ccco1,44.7 µM (active)
13,COC(=O)c1cc(NC(=O)CCS(=O)(=O)c2cc(Br)cc3c2N(C(=O)C2CC2)CC3)cc(C(=O)OC)c1,inactive
14,Cc1ccc(Cl)cc1NC(=O)NC1COc2ccccc2C1 (configuration not stated),inactive
15,COc1ccc(S(=O)(=O)NCC(c2ccc(C)cc2)N2CCN(C)CC2)cc1OC (configuration not stated),inactive
16,O=S(=O)(NCCS(=O)(=O)N1CCN(c2ccccc2)CC1)c1ccc(Cl)cc1,inactive
17,S=C(Nc1ccc(Cl)cc1Cl)N1CCCC1,inactive
18,COc1ccc(Cl)cc1NC(=O)CSc1nc(-c2cccs2)cc(C(F)(F)F)n1,inactive
19,Cc1ccc(NC(=O)Cn2cnc3nc4c(cc3c2=O)CCCC4)cc1Cl,inactive
20,O=C(OC12CC3CC(CC(C3)C1)C2)c1ccc(NCc2cc(O)ccc2O)cc1,70.8 µM (active)
